Screens as filed in PubChem.
TbPYK inhibitor: inhibitors of Trypanosoma brucei pyruvate kinase | Potency, µM (doses to about 76.8 µM), without a hit: at the top dose activity, negative = inhibition, usual class: inhibitors | AID 624173 | TbPYK enzyme, Kinase-Glo Plus ATP luminescence, 45 min | actives 0.12% (n = 410,000) | Q57TT1; also: nearly all actives have a fitted effect of over 50% in size
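TbPYK + substrate in 50 mM TEA pH 7.2, 100 mM KCl, 10 mM MgCl2, 0.05% BSA, 0.01% Tween-20; cpd pinned; ADP 130 uM final; 45 min RT; Kinase-Glo Plus 10 min; luminescence endpoint.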
Sm TGR block: S. mansoni TGR enzyme inhibition. actives 3% (n = 360,000). Potency, µM (doses to about 114 µM), for inactives: at the top dose activity change, negative = inhibition, actives largely listed as inhibitors. purified TGR, DTNB reduction, TNB absorbance 405 nm. Q962Y6; also: nearly all actives have a fitted effect of over 60% in size
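Kinetic colorimetric format: TGR-catalysed, NADPH-driven DTNB reduction monitored via TNB absorbance. Enzyme dispensed at 20 nM; compound exposure 15 min at room temperature before reaction start.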
FMDV inh: blocks foot and mouth disease virus. FMDV antiviral cell-based qHTS. AID 1159524. Potency, µM (highest dose often 57.9 µM), for inactives: at the highest dose activity change, negative = inhibition, most hits filed as inhibitors. actives 1.2% (n = 410,000); calls by dose curve; tested in HEK293T cells; also: read-out not given here; nearly all actives have a fitted effect of over 45% in size
RE007 growth inh: less growth of the S. pombe RE007 Vpr strain; S. pombe RE007 Vpr strain, BacTiter-Glo ATP luminescence, 24 h; actives 0.21% (n = 360,000); AID 651644; Potency, µM (doses to about 92.2 µM), inactives show top-dose activity change, negative = less growth, hits mostly inhibitors; active = well fitted falling curve with a large enough effect; inconclusive = small, poorly fitted or top-dose-only effect; inactive = no such curve, though single readings can be large or run the other way; also: nearly all actives have a fitted effect of over 50% in size
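Fission yeast RE007 carrying one integrated HIV-1 vpr copy, seeded at OD 0.01 in PMG+AL medium with 23 nL pinned compound. Grown 24 h at 30 degrees; viability read by BacTiter-Glo luminescence after 5 min.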
The depositor's hits bear a star; u = inconclusive; x = not tested or not shown; [ ] = dose if it differs, or a comment. Only some compounds are listed: those with a hit (about 3.7% of all), similar ones and a draw of the others. Unless noted, calls follow the shape of the dose curve; as a rule, active = well fitted curve in the direction sought with a large enough effect; inconclusive = small, poorly fitted or top-dose-only effect, or another doubt; inactive = no such curve, though single readings can be large; an effect the other way counts as inactive or inconclusive. % is scaled to controls: 0 for no effect and ±100 for the full control effect; potency is read from the fitted curve at half-maximal effect.

SMILES	TbPYK inhibitor	Sm TGR block	FMDV inh	RE007 growth inh
CCN1C(=O)C(=Cc2cccc(OC)c2Oc2ccc([N+](=O)[O-])cc2[N+](=O)[O-])SC1=S	-8%	-21%	13µM*	-14%
COC(=O)c1cn([C@@H]2C[C@@H](C(=O)Nc3cccc(SC)c3)N(C3CCCCCC3)C2)nn1	x	x	-12%	x
COc1cccc(NC(=O)CCC(=O)NCc2ccco2)c1	3%	-11%	-5%	32%
CCOn1c(=O)c(-c2cccc([N+](=O)[O-])c2)[n+]([O-])c2ccccc21	-4%	-4%	2%	-3%
CC(C)c1nc2n(n1)C1(CCCCC1)[C@@H]1CCCC[C@@H]1N2	5%	7%	-16%	x
CCOC(=O)c1c(N2C(=O)C3C4C=CC(O4)C3C2=O)sc2c1CCCC2 (stereo not drawn)	u	3.2µM*	-3%	u
Cc1ccc(NC(=O)CSc2cn(CC(=O)N3CCCC3)c3ccccc23)cc1Cl	-14%	-1%	-22%	x
C=C(C)COc1ccc(-c2n[nH]c(C)c2-c2ccc(OC)cc2)c(O)c1	6%	14%	25µM*	u
Cc1cc(C)c2[nH]c(=O)c(C(c3nnnn3C(C)(C)C)N(Cc3ccco3)CC3CCCO3)cc2c1 (stereo not drawn)	-5%	45µM*	8%	-2%
CCN1CCN(c2csc3ccc(Br)cc3c2=O)CC1	0%	-26%	39%	x
Cc1ccc2c(c1)CC(C)N2S(=O)(=O)c1nnc(NC(=O)c2ccccc2F)s1 (stereo not drawn)	3%	-10%	-22%	x
O=C(O)CCCCCNC(=O)/C=C/c1ccco1	-3%	0%	0%	0%
Cc1nc2sccn2c1CN1CCC2(CC1)CC2C(=O)Nc1ccc2c(c1)OCO2 (stereo not drawn)	x	x	-6%	x
Cc1nn2c(=O)cc(COC(=O)c3ccccc3NC(=O)C(C)Oc3ccccc3)nc2s1 (stereo not drawn)	5%	4%	0%	x
CS(=O)(=O)c1ccc(C(=O)OCC(=O)N2CCN(CCC3CCCCC3)CC2)cc1[N+](=O)[O-]	-16%	x	25µM*	x
Cc1nnc(SCC(=O)N2CC(=O)Nc3ccccc32)n1C	-4%	3%	0%	0%
Cc1ccc(OCC(=O)Nc2ccc(OCc3cc(=O)n4ccsc4n3)cc2)cc1C	13%	-2%	-1%	x
O=C(c1cc(COc2cccc3cnccc23)on1)N1CCCC(CCCO)C1 (stereo not drawn)	27%	2%	32µM*	-8%
Cc1ccc(F)cc1S(=O)(=O)NCc1nc(N2CCCC2)c2cccc(C)c2n1	x	x	-13%	x
Cc1cc(C(=O)NNc2ccc(C)c(C)c2)no1	5%	50µM*	18%	6%
CO/N=C(/C(=O)N[C@@H]1C(=O)N2C(C(=O)OC(C)OC(C)=O)=C(COC(N)=O)CS[C@H]12)c1ccco1 (stereo partly drawn)	0%	x	x	x
CCc1cccc(NC(=O)c2ccc(CN3C(=O)C(C)=C(c4ccc(OC)cc4)S3(=O)=O)cc2)c1	1%	-6%	-16%	x
Cc1ccc(-c2nnc(-c3cccs3)o2)cc1	0%	x	4%	20µM*
C=C/C(C)=C/CC1C(=C)CCC2C(C)(C(=O)O)CCCC12C (stereo not drawn)	-4%	32µM*	-12%	-6%
Cc1occc1C(=O)NCc1ccc(C(=O)O)o1	3%	40µM*	-3%	-3%
SMILES	TbPYK inhibitor	Sm TGR block	FMDV inh	RE007 growth inh
CCOc1cc(/C=N/NC(=O)C(=O)NC2CC2)cc(Br)c1O	-7%	-2%	-14%	1%
COc1ccc(OC)c(CCNC(=O)C(C)n2nc(C)c3c(C)n(-c4ccc(C)cc4)nc3c2=O)c1 (stereo not drawn)	-2%	0%	3.5µM*	11%
CNC(=O)c1c(C)[nH]c(=S)c(C#N)c1-c1ccco1	7.9µM*	32µM*	-4%	20%
CCOc1ccc(N2C(=O)C(Cl)=C(Nc3ccccc3O)C2=O)cc1	-7%	18µM*	x	u
NC(=S)NNc1c(F)c(F)c(F)c(F)c1F	-2%	40µM*	-5%	u
CC[C@H]1OC(=O)C[C@@H](O)[C@H](C)[C@@H](O[C@@H]2O[C@H](C)[C@@H](O)[C@H](N(C)C)[C@H]2O)[C@@H](CCN2C[C@H](C)C[C@H](C)C2)C[C@@H](C)C(=O)/C=C/C(C)=C/[C@@H]1CO[C@@H]1O[C@H](C)[C@@H](O)[C@@H](OC)[C@H]1OC	x	x	-12%	x
CCOC(=O)c1[nH]c(C)c(CCC(=O)NCc2ccc(CC)cc2)c1C	2%	0%	2%	x
CN(c1ccccc1)S(=O)(=O)c1cccc(C(=O)NCCc2ccc(O)c(O)c2)c1	u	16µM*	u	5%
CCOc1ccc(CC(=O)NC2CC(C)(C)N(C)C(C)(C)C2)cc1OCC	3%	0%	-1%	-9%
Cc1cc(N(C)Cc2ccccc2)n2nc(-c3ccc(C(C)(C)C)cc3)nc2n1	-8%	-12%	-19%	x
COc1ccc(NC(=O)c2cc([N+](=O)[O-])ccc2O)cc1	u	0%	6.3µM*	6.3µM*
S=c1[nH]nc(-c2ccco2)n1/N=C/C=C/c1ccco1	u	u	-19%	-2%
O=C(NCc1cccnc1)c1ccc(-c2ccc(Cl)cc2)o1	3%	0%	33%	-2%
O=C(c1ccc(Cl)cc1)C(CN1CCCC1)c1ccccc1 (stereo not drawn)	-5%	28µM*	25µM*	u
Cc1ccc(C)c(CSC2=NC(C)(C)Nc3ccccc32)c1	1%	-7%	-18%	x
N#Cc1ccc(NC(=S)Nc2ccccc2)cc1	-3%	45µM*	0%	-4%
c1ccc(CNc2ncnc3c2oc2ccccc23)nc1	3%	3%	26%	-15%
COc1ccc(OCc2nc(N)nc(Nc3ccccc3OC)n2)cc1	-1%	u	15%	15%
CCN(CC)c1ccc(/C=N/Nc2ccccc2)c(O)c1	2%	10µM*	26%	-8%
CN1C(=O)C(CC(=O)Nc2ccc(Cl)cc2)N(Cc2ccco2)C1=S (stereo not drawn)	-8%	10µM*	-7%	6%
N#Cc1c(-n2ncnc2-c2ccc(F)cc2)sc2c1CCCCC2	-14%	0%	u	x
CC(C)(C)c1ccc2c(c1)C(=O)c1ccccc1C2=O	-25%	-9%	6%	13%
COC(=O)c1c(NC(=O)C(Cl)Cl)sc2c1C(C(=O)OC)CC2 (stereo not drawn)	-1%	2%	u	-13%
O=C(C=P(c1ccccc1)(c1ccccc1)c1ccccc1)c1ccccc1-c1ccccc1C(=O)C=P(c1ccccc1)(c1ccccc1)c1ccccc1	-6%	x	20µM*	21%
Cc1ccc(C)c(CN2C[C@H](Sc3ccccn3)C[C@H]2C(=O)Nc2ccc3sc(C)nc3c2)c1	x	x	-4%	x
